Only a selection was taken, and hits are over-represented in it overall.
HIV RNase H inh-1: HIV-1 RT RNase H inhibitors, primary screen, biochemical, fluorescence; Gag-Pol polyprotein (Human immunodeficiency virus type 1 group M subtype B (isolate …; RT-RNase H RNA/DNA duplex cleavage; inhibition, % at 10 µM; 1.9% of 65,000 active; AID 565, 2006; in the data active = inhibition above about 50%
RmlC RmlD mix: RmlC and RmlD coupled enzyme inhibitors, primary screen, biochemical, 384-well, compound mixtures, retest; RmlC/RmlD coupled enzyme inhibition, 384-well mixture HTS; 0.39% of 110,000 active; inhibition, % at 5.5 µM; in the data active = inhibition above about 30%, passing the limit was not always enough; inconclusive = no clear call, values can overlap the other calls
HIV RNase H inh-2: HIV-1 RT RNase H inhibitors, retest, confirmation, biochemical. inhibition, % at 10 µM. 39% of 1,000 active. AID 651, 2007. shares compounds with HIV RNase H inh-1. Recombinant RT RNase H, fluorescent RNA/DNA duplex cleavage; in the data active = inhibition above about 48%; inconclusive = no clear call, values can overlap the other calls
A number is an active result; – = inactive; ? = inconclusive; · = not tested or not shown.

SMILES	HIV RNase H inh-1	RmlC RmlD mix	HIV RNase H inh-2
Cc1ccc(C2C(C#N)=C(N)SC(N)=C2C#N)cc1	67	·	–
CC1(O)c2ccccc2C(=O)N1CCc1ccccc1F (stereo unspecified)	89	–	–
CCCCN(CC(=O)Nc1c(C)cccc1CC)C(=O)SCC	·	–	·
O=C(NCC(=O)N(c1cccc(F)c1)C(C(=O)NCC1CCCO1)c1ccccc1)c1ccco1 (stereo unspecified)	–	–	·
COc1ccccc1N(O)C1CC(=O)N(c2ccc(Br)cc2)C1=O (stereo unspecified)	68	–	–
COC(=O)C(NC=O)C(O)(Cc1ccccc1)C(F)(F)F (stereo unspecified)	–	–	·
Cc1cc(NC(=O)c2ccc3c(c2)C(=O)N(C2CCCCC2)C3=O)no1	64	–	–
COCCNC(=O)C1CC(c2ccc(C(F)(F)F)cc2)=NO1 (stereo unspecified)	·	–	·
Cc1cc(C)n(CCc2nc(-c3ccco3)cs2)n1	·	–	·
COC(=O)c1ccc2c(=O)n(Cc3ccco3)c(SCC(=O)Nc3ccc(C)c(Cl)c3)nc2c1	85	–	76
COc1cc(S(=O)(=O)N2CCN(C(=O)c3ccccc3F)CC2)c(OC)cc1NC(C)=O	–	–	·
N=C1C(c2nc3ccccc3c(=O)[nH]2)=C(O)CN1CCO	–	–	·
N#Cc1c(N)n[nH]c1-c1cc2c([nH]1)CCCC2	–	–	·
O=C(Nc1ccccc1)C1=C[C@@H](c2ccc3c(c2)OCO3)C[C@@H](OCCCCO)O1	·	–	·
CCSc1nnc(NC(=O)C2Cc3ccccc3CN2C(=O)c2ccco2)s1 (stereo unspecified)	53	–	?
Cc1nc(SCC(=O)c2ccccc2)n[nH]1	59	–	–
O=C(O)C1Nc2c(C(=O)N3CCOCC3)cccc2C2C=CCC12 (stereo unspecified)	77	–	–
Cn1c(-c2cc3ccc(OC(=O)C(C)(C)C)cc3oc2=O)nc2ccccc21	·	–	·
CCOc1ccc(NS(=O)(=O)c2cc(OC)ccc2OC)cc1	·	–	·
CC1=CC(c2ccc(Cl)cc2)n2nc(NS(=O)(=O)c3ccc(C)cc3)nc2N1 (stereo unspecified)	·	–	·
CCCCOC(=O)C1Cc2ccccc2C(=O)O1 (stereo unspecified)	–	–	·
CCCCSc1nc2c(cnn2-c2ccc(F)cc2)c(=O)[nH]1	–	–	·
COC(=O)C1N2C(=O)[C@@H](NC(=O)COc3ccccc3)[C@H]2SC1(C)C (stereo partly specified)	·	–	·
OC1(c2ccc(F)cc2)CCN(Cc2nnnn2Cc2cccs2)CC1	–	–	·
COc1ccc(C(=O)Nc2ccccc2C(=O)N(Cc2ccco2)C(C(N)=O)C(C)C)cc1 (stereo unspecified)	·	–	·
SMILES	HIV RNase H inh-1	RmlC RmlD mix	HIV RNase H inh-2
CC(C)OC(=O)c1cc2ccccc2[nH]1	·	–	·
COc1ccccc1CNc1ncnc2c1nnn2Cc1ccccc1	–	–	·
O=c1[nH]c(=O)n(Cc2ccco2)c2c1C(C(F)(F)F)(C(F)(F)F)N=C(C1CCCCC1)N2	70	–	–
NC(=O)CN(c1ccccc1)C1SC(=O)N(Cc2ccccc2)C1=O (stereo unspecified)	–	–	·
CNC(=O)COC(=O)c1cc2c(C)nn(-c3ccc(F)cc3)c2s1	·	–	·
Cc1ccc(C2=NN3C(C(=O)c4ccccc4)Oc4ccccc4C3C2)cc1 (stereo unspecified)	·	–	·
CCn1c(=N)c(C(=O)NC)cc2c(=O)n3cccc(C)c3nc21	–	·	·
O=C(NCCO)c1ccc2[nH]c3c(c2c1)CCCC3	–	–	·
Nc1c(C(=O)Nc2ccc(F)cc2)sc2nc(-c3ccco3)ccc12	89	–	–
COc1ccc(OC)c(NC2c3ccccc3C(=O)N2c2cccnc2)c1 (stereo unspecified)	–	–	·
CC(C)CCSc1nc(N)c(C#N)cc1C#N	–	–	·
O=C(CN1C(=O)COc2ccccc21)N(Cc1cccnc1)Cc1ccccc1F	–	–	·
Cc1c2c(n3c(nc4ccccc43)c1C#N)N(Cc1ccccn1)CC2	–	·	·
COC(=O)c1ccc(OC)c(CSc2nnc(-c3ccc(C)cc3)o2)c1	66	·	–
COc1ccc(OC)c(NC(=O)Nc2cccc3ccccc23)c1	·	–	·
CCCCn1c2nc3ccccc3nc2c2c(=N)oc(C)nc21	–	·	·
CC1CCCCN1C(=O)CSc1nnc(-c2ccc(Cl)s2)o1 (stereo unspecified)	–	–	·
CCCc1cc(C(=O)Nc2sc(C(C)=O)c(C)c2C(=O)OCC)no1	68	–	?
CCCC(=O)Nc1cc(-c2cn3cccnc3n2)ccc1OC	–	–	·
COc1ccc(OC)c(C2CC(=O)N3CN(c4ccc(C)c(Cl)c4)CSC3=C2C#N)c1 (stereo unspecified)	–	–	·
CC(C)C1C(C#N)=C(N)SC(N)=C1C#N	–	–	·
CCOC(=O)C1CCN(Cc2cnc(Oc3ccc(C(C)(C)C)cc3)s2)CC1	·	–	·
c1ccc(-n2nnc(-c3cccnc3)n2)cc1	·	–	·
COC(=O)C1=C[C@@H](C(=O)OC)[C@@H]2C3=C(C(=O)[C@@]2(C)NC(=O)c2ccccc2)[C@H](c2ccccc2)[C@@H]2C(=O)NC(=O)[C@@H]2[C@@H]3C1	·	–	·
COCCn1c(COC)nc2ccccc21	–	–	·
SMILES	HIV RNase H inh-1	RmlC RmlD mix	HIV RNase H inh-2
Cc1ccc(CNc2ccc(O)cc2)cc1	57	·	–
CC1(C(=O)NCCCNc2ncc(C(F)(F)F)cc2Cl)C=CC2(CCCCC2)N1C(=O)c1ccccc1 (stereo unspecified)	·	–	·
O=C(c1ccc2c3c(cccc13)C(=O)N(O)C2=O)N1CCCCC1	80	–	70
CC1=C(C(=O)Nc2ccc(Cl)cc2)C(c2cccs2)n2nnnc2N1 (stereo unspecified)	73	–	–
COC(=O)C1=C(C)N=c2s/c(=C3\C(=O)Nc4ccccc43)c(=O)n2C1c1ccccc1 (stereo unspecified)	90	·	70
CCOC(=O)c1c(NC(=O)c2cc(CC(C)C)on2)sc(C(C)=O)c1C	·	–	·
CCN1CCc2c(sc(N)c2C#N)C1	–	–	·
N#CCCN1CCN(C(=S)c2ccc(-c3ccc(Cl)cc3)o2)CC1	56	–	–
O=C1C=C(c2ccc(F)nc2)CCC1	·	–	·
O=C(NCCCn1ccnc1)C(Cc1ccccc1)N1C(=O)c2ccccc2C1=O (stereo unspecified)	55	–	–
CCc1ccc(NC(=O)C(CC)Sc2nc3cc4c(cc3c(=O)n2Cc2ccco2)OCO4)cc1 (stereo unspecified)	·	–	·
CCc1ccccc1NC(=O)C(CC)Sc1nc2cc3c(cc2c(=O)n1Cc1ccco1)OCO3 (stereo unspecified)	78	–	–
O=C(CSc1nnc(-c2ccco2)c(-c2ccco2)n1)Nc1ccccc1	87	–	–
CCOC(=O)Nc1ccc2c(CN3C(=O)NC(CC)(CC)C3=O)cc(=O)oc2c1	·	–	·
O=C(CSc1nnc(-c2ccccn2)n1Cc1ccccc1)Nc1ccc2c(c1)OCO2	77	–	–
Cc1cccc(C)c1NC(=O)CSc1nnc(-c2ccco2)c(-c2ccco2)n1	·	–	·
CCOC(=O)c1c(N)sc2c1CCC1C(=O)N(C3CCCCC3)C(=O)C21 (stereo unspecified)	74	–	68
